Source: PubChem BioAssay
An excerpt weighted towards active compounds, which were near 4.2% of everything screened.
GDH-TPI counter-1: GDH-TPI coupled enzyme inhibition counter-screen; hit rate 1.2% among 360,000; inhibition, % at 4.8 µM; GDH-TPI coupled enzyme counterscreen, NADH absorbance;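 also: 0% = DMSO wells and 100% = wells lacking the enzyme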
RecA splice inh: Mtb RecA intein splicing inhibition; AID 2221; inhibition, % (no concentration beside the values); cell-free RecA intein splicing, fluorescence; P9WHJ3; hit rate 0.75% among 290,000; in the data active = inhibition above about 30%;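 also: 0% = vehicle wells and 100% = reference inhibitor control wells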
CCHF vOTU inh: CCHFV vOTU protease inhibition | hit rate 0.55% among 370,000 | AID 651958 | Pep-AMC fluorescence | inhibition, % at 11.5 µM; also: 0% = vehicle wells with enzyme and 100% = no enzyme wells
Mtb FBA inh: inhibits M. tuberculosis FBA enzyme | purified M. tuberculosis FBA, fluorescence read-out | inhibition, % at 1 µM | hit rate 2.3% among 360,000 | AID 588726 | P9WQA3; in the data active = inhibition above about 27%;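 also: 0% = vehicle and 100% = reference inhibitor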
Target sequence (P9WQA3 whole entry, looked up): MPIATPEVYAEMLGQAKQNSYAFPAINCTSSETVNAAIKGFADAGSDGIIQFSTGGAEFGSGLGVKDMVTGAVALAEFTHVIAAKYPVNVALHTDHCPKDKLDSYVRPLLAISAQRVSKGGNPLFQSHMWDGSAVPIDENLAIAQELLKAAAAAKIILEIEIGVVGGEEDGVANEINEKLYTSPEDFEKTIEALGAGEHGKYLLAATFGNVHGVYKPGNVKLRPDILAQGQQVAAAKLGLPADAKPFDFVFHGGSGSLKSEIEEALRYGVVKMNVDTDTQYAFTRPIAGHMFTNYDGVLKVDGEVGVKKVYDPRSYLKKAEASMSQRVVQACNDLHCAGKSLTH
Mtb betalactam: beta-lactam sensitization of Mtb H37Rv; M. tuberculosis H37Rv growth with meropenem, percent inhibition; inhibition, % at 25 µM; hit rate 0.27% among 330,000; AID 434955; call rule not given here;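 also: growth measured after seven days incubation then overnight dye step; 0% = bacteria only wells and 100% = bacteria with antibiotic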
Mtb FBA inh conf: confirmation of M. tuberculosis fructose-bisphosphate aldolase inhibitors | shares compounds with Mtb FBA inh | purified M. tuberculosis FBA, fluorescence read-out | inhibition, % at 1 µM | hit rate 78% among 5,600; in the data active = inhibition above about 27%;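 also: 0% = vehicle wells and 100% = reference inhibitor wells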
GDH-TPI counter-2: counter-screen for M. tuberculosis FBA inhibitors: GDH-TPI coupled enzyme inhibition. shares compounds with Mtb FBA inh. GDH-TPI coupled enzyme counterscreen, fluorescence. inhibition, % at 1 µM. hit rate 81% among 5,600; in the data active = inhibition above about 10%
Active calls of the source: *; i = inactive; / = no result shown; + = active, no number. Rule as the data show it, unless noted: active = inhibition above about 30%; inactive = the rest.

SMILES	GDH-TPI counter-1	RecA splice inh	CCHF vOTU inh	Mtb FBA inh	Mtb betalactam	Mtb FBA inh conf	GDH-TPI counter-2
CNC(=O)c1ccc(-c2ccccc2)s1	5	3	0	28*	-12	78*	53*
Cc1ccc2c(CN3CCN(Cc4ccccc4)CC3)cc(=O)oc2c1C	3	-2	11	1	4	/	/
COc1cc2sc(-c3ccc(S(C)(=O)=O)cc3)c(C(=O)NCc3ccc(C)o3)c2cc1OC	20	/	-26	37*	2	100*	83*
CNc1oc(-c2ccc(OCc3ccccc3)cc2)nc1C#N	6	0	-1	74*	72	84*	70*
CC(=O)N1CCN(C(=O)C2CCCN(C(=O)c3ccc4c(c3)NC(=O)CS4)C2)CC1 (stereo not given)	/	/	-7	/	/	/	/
COc1ccc(C(=O)N/N=C/c2ccc(N(C)c3ccccc3)cc2)cc1	26	-19	-11	41*	-6	109*	99*
COc1cccc(C(O)c2ncc(-c3cccc4ccccc34)[nH]2)c1 (stereo not given)	-12	/	-8	48*	/	56*	47*
COc1cc2c3c([nH]c2cc1F)C(=O)NCC3	-4	-1	-29	102*	-1	71*	46*
N#Cc1nc(-c2ccco2)oc1NCc1ccco1	13	1	-18	40*	0	172*	176*
CCCCNC(=O)c1cc2c(=O)n3cccc(C)c3nc2s1	24	-12	-58	74*	6	+	+
CCc1ccc(S(=O)(=O)/N=C2/C=C(Sc3ncn[nH]3)C(=O)c3ccccc32)cc1	9	/	/	0	12	/	/
CN(CCc1ccccc1)C(=O)c1cc2ccccn2n1	/	/	0	/	/	/	/
N/C(=N\OC(=O)c1ccoc1)c1ccc(Br)cc1	-3	2	-6	38*	-7	155*	150*
CN1[C@H](Cc2ccccc2)COc2cc(N3CCSCC3)ccc2S1(=O)=O	/	/	4	/	/	/	/
Nc1c(S(=O)(=O)c2ccccc2)c2nc3ccccc3nc2n1/N=C/c1cccc(O)c1	21	6	3	6	78	/	/
c1ccc(Cc2cnc(N3CCN(Cc4csc5ccccc45)CC3)nc2)cc1	/	/	-2	/	/	/	/
Cc1ccc2c(c1)COc1c3ccc(C(=O)N[C@@H](C)CO)cc3nn1-2	21	2	-23	34*	14	+	+
Cc1nc2cccc(C(=O)Oc3ccc([N+](=O)[O-])cc3)c2o1	4	-1	1	43*	-3	159*	146*
CCOC(=O)N1CCC(NC(=O)CSCc2nc(-c3sccc3C)oc2C)CC1	16	-5	/	40*	2	1	-1
COc1ccc(CNC(=O)c2c([S-])n(-c3ccc(C)cc3)c3cccc[n+]23)cc1	5	-2	-8	36*	6	70*	97*
C=CCn1c(SCC(=O)c2ccc(F)cc2)nnc1-c1ccc(F)cc1	/	/	6	/	/	/	/
Cc1ccccc1NC(=O)C1CCCN(S(=O)(=O)c2ccc(-n3cnnn3)cc2)C1 (stereo not given)	3	4	4	1	2	/	/
CCC(=O)N1N=C(c2ccc(NS(=O)(=O)c3ccc(C)cc3)cc2)CC1c1ccco1 (stereo not given)	2	/	19	2	-1	/	/
O=C(N/N=C/c1ccncc1)c1ccc(NS(=O)(=O)c2cccs2)cc1	18	-1	6	-5	6	/	/
CCCCOc1ncnc2c1[nH]c1ccc(OCC)cc12	9	0	-17	8	27	/	/
SMILES	GDH-TPI counter-1	RecA splice inh	CCHF vOTU inh	Mtb FBA inh	Mtb betalactam	Mtb FBA inh conf	GDH-TPI counter-2
Cc1ccc(-n2ncc3c2CCCC3NC(=O)CCc2c(C)noc2C)cc1C (stereo not given)	-1	1	-1	36*	-10	+	+
CCOC(=O)[C@@]12CN(C(=O)OC(C)(C)C)CC=C1N(Cc1ccc(OC)cc1)C(=O)[C@H]2CC(=O)NCCCN1CCCC1=O	/	/	-7	/	/	/	/
CCCCc1cc(=O)oc2cc(C)cc(OCC(=O)NCc3ccccn3)c12	-6	-1	5	64*	6	47*	39*
Cc1[nH]c2ccc(C(=O)N3CCN(c4ccc(F)cc4)CC3)cc2c1C	9	6	28	30*	2	158*	120*
C[C@@H]1CCN(C2CC2)S(=O)(=O)c2ccc(N3CC[C@H](N(C)C)C3)cc2O1	/	/	1	/	/	/	/
CCN(CC)CCn1c2ccccc2c2nc3ccccc3nc21	19	-3	-5	1	2	/	/
